Unmarked numbers belong to inactive results. Records with an inconclusive call do not appear. Entries that show only a call come without a potency. Calls of active or inactive are those of the source. Unless noted, calls follow the shape of the full dose curve.
Experiments:
[1] = Nuclear factor erythroid 2-related factor 2/antioxidant responsive element (Nrf2/ARE) small molecule agonists: qHTS cell viability counter screen in human keratinocytes (AID 1919968; active = well fitted cell-killing curve with a large enough effect in the repeat runs; also: nearly all actives have a fitted effect of over 55% in size)
In short: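 Seed 1,500 KeratinoSens cells per well, then incubate 5 h at 37 C/5% CO2. Add compounds in DMSO and incubate 23 h. Add CellTiter-Fluor, wait 1 h and read fluorescence.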

[2] = Nuclear factor erythroid 2-related factor 2/antioxidant responsive element (Nrf2/ARE) small molecule agonists: luciferase reporter gene qHTS assay in human keratinocytes (AID 1919969); also: nearly all actives have a fitted effect of over 35% in size
[3] = target: Gonadotropin-releasing hormone receptor (Homo sapiens) (UniProt P30968); assay: Human gonadotropin-releasing hormone receptor (GnRHR) small molecule agonists, calcium flux assay in GnRHR-HEK293 cells (AID 1920063); also: nearly all actives have a fitted effect of over 35% in size
Gonadotropin-releasing hormone receptor (Homo sapiens), sequence (P30968 whole entry, looked up): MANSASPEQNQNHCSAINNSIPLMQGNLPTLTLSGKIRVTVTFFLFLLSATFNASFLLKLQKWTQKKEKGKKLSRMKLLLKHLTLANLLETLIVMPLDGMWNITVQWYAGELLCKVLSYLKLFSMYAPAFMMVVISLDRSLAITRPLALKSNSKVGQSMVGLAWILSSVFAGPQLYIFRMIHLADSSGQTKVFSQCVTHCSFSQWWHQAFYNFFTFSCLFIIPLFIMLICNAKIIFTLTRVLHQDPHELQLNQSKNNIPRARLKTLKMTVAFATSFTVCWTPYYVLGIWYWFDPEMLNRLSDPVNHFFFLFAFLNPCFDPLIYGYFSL
In short: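 Cells: HEK293 stably expressing human GnRHR. Steps: overnight (18 h) culture, 1 h calcium dye loading at 37 C, compound addition, kinetic fluorescence read at 480/540 nm. Each compound tested at 15 concentrations in triplicate.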

[4] = G protein-coupled receptor (GPCR) small molecule agonists, calcium flux assay: HEK293 wild type cell line counter screen (AID 1920065)
In short: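 Counter-screen of the Tox21 10K library for non-specific calcium release: dye-loaded cells received compounds in DMSO and were monitored by kinetic fluorescence (480/540 nm, 3 min). Fifteen concentrations, run in triplicate.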

[5] = p53 small molecule agonists, cell-based qHTS assay with human liver microsomes (AID 1963577)
In short: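 Cells carrying a p53-responsive bla reporter were rested 5 h (37 C, 5% CO2) before compound transfer. Human liver microsomes plus NADPH, 0.5 mg/mL final apiece, supplied metabolism during the 16 h 37 C exposure.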

[6] = p53 small molecule agonists, cell-based qHTS assay with rat liver microsomes (AID 1963578)
In short: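 Fluorescence from a beta-lactamase reporter under a p53 response element was measured after cells had been incubated 16 h at 37 C with test compound and rat liver microsomes plus NADPH (0.5 mg/mL final each).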

[7] = p53 small molecule agonists, cell-based qHTS assay with human liver microsomes: qHTS cell viability counter screen (AID 1963579); also: nearly all actives have a fitted effect of over 45% in size
In short: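 Seed p53RE-bla cells at 4,000 per well; incubate 5 h at 37 C; add compound, human liver microsomes and NADPH; incubate 16 h at 37 C; add CellTiter-Glo; after 30 min at room temperature, read luminescence.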

[8] = p53 small molecule agonists, cell-based qHTS assay with rat liver microsomes: qHTS cell viability counter screen (AID 1963580); also: nearly all actives have a fitted effect of over 45% in size
In short: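 HCT-116 p53RE-bla, 4,000 cells/well, 5 h pre-incubation; cpd + rat liver microsomes 0.5 mg/mL + NADPH 0.5 mg/mL (final); 16 h, 37 C; CellTiter-Glo, 30 min RT; luminescence.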

[9] = p53 small molecule agonists, cell-based qHTS assay: qHTS cell viability counter screen (AID 1963581); also: nearly all actives have a fitted effect of over 45% in size
In short: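 Cells: HCT-116 with p53 response element-driven beta-lactamase. Treatment: 16 h, 37 C, compounds in DMSO. Read: CellTiter-Glo luminescence after 30 min RT.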

[10] = p53 small molecule agonists, cell-based qHTS assay (AID 1963582; active = well fitted activation curve with a large enough effect in the signal ratio in the repeat runs, not every such curve was filed as active; the % refers to the signal ratio)
In short: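 Quantitative HTS in p53RE-bla cells: after a 5 h settling period, compounds delivered in DMSO were left on cells for 16 h at 37 C, and reporter induction was measured as fluorescence following 2 h substrate loading.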

[11] = target: 5-hydroxytryptamine receptor 2A (Homo sapiens) (UniProt P28223); assay: 5-hydroxytryptamine receptor 2A (HTR2A) small molecule antagonists, cell-based qHTS assay (AID 1963586); also: nearly all actives have a fitted effect of over 45% in size
5-hydroxytryptamine receptor 2A (Homo sapiens), sequence (P28223 whole entry, looked up): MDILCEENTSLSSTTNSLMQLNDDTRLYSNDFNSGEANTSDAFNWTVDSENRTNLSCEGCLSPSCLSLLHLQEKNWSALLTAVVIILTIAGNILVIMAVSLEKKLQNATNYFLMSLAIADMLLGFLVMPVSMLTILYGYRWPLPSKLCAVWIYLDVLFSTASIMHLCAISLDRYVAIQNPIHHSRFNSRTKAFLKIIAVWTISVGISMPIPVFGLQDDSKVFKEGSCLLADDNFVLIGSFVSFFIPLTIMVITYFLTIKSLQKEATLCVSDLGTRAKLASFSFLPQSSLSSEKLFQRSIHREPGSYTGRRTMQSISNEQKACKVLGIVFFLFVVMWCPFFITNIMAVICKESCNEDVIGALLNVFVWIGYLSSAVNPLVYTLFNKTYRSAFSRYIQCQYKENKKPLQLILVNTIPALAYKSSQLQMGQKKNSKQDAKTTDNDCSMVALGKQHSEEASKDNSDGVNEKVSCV
In short: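 Antagonist-mode intracellular calcium assay: DOI (4 nM) added after 5 min compound pre-incubation at room temperature to dye-loaded HTR2A-CHO cells. Fluorescence followed for 3 min, sampled every second.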

[12] = target: Muscarinic acetylcholine receptor M1 (Homo sapiens) (UniProt P11229); assay: Cholinergic receptor muscarinic 1 (CHRM1) small molecule agonists, cell-based qHTS assay (AID 1963589); also: nearly all actives have a fitted effect of over 35% in size
Muscarinic acetylcholine receptor M1 (Homo sapiens), sequence (P11229 whole entry, looked up): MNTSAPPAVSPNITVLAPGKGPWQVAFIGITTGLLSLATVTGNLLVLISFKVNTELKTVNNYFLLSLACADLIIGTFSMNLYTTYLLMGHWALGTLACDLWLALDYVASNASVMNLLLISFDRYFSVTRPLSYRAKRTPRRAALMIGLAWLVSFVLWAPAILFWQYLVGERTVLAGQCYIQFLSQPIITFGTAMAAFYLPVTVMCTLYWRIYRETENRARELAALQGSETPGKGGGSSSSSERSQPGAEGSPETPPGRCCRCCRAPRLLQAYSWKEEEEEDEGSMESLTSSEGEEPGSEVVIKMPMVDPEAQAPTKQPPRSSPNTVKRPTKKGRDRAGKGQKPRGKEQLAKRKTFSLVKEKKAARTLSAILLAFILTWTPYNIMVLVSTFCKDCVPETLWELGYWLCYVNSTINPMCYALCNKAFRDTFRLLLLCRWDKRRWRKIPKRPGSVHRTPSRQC
In short: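 Agonist-mode qHTS in CHO cells stably carrying human muscarinic M1. Intracellular calcium is tracked by fluorescence every second after compound transfer; each compound runs at 15 concentrations in three independent runs.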

[13] = cAMP Responsive Elements (CRE) small molecule agonists, cell-based qHTS assay (AID 1963590)
In short: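 Agonist mode qHTS in CRE-bla HEK 293T cells: compounds dosed from DMSO for 3 h at 37 C/5% CO2, followed by LiveBLAzer B/G FRET substrate for 2 h at room temperature.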

[14] = cAMP Responsive Elements (CRE) small molecule antagonists, cell-based qHTS assay (AID 1963591; active = well fitted inhibition curve with a large enough effect in the signal ratio in the repeat runs, not every such curve was filed as active; the % refers to the signal ratio)
In short: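 Antagonist mode: test compounds are co-incubated with the adenylyl cyclase activator NKH477 (0.25 uM final) on CRE-bla HEK293T cells for 3 h at 37 °C, followed by LiveBLAzer substrate loading.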

[15] = target: Beta-2 adrenergic receptor (Homo sapiens) (UniProt P07550); assay: Adrenergic beta2 receptor (ADRB2) small molecule antagonists, cell-based qHTS assay (AID 1963592); also: series mostly up to about 92 µM; nearly all actives have a fitted effect of over 50% in size
Beta-2 adrenergic receptor (Homo sapiens), sequence (P07550 whole entry, looked up): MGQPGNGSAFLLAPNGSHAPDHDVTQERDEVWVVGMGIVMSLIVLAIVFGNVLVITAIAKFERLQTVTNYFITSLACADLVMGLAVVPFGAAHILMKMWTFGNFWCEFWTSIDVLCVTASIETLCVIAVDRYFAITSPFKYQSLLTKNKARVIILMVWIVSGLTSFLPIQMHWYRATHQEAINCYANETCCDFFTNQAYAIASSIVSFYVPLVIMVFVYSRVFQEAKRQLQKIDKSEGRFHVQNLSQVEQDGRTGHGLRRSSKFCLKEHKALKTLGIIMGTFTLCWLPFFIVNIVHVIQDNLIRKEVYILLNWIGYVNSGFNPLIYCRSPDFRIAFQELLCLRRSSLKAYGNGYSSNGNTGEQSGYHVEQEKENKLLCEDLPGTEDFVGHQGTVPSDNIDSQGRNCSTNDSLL
In short: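 Cells (CHO, stable ADRB2 overexpression) incubated 18-20hr at 37C; compounds added from DMSO; agonist mix (1nM isoproterenol, 100uM IBMX, 25uM Ro-20-1724) added; 0.5hr RT; d2-cAMP and anti-cAMP-cryptate added; 1hr RT; 665/615 nm read.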

[16] = target: Beta-2 adrenergic receptor (Homo sapiens) (UniProt P07550); assay: Adrenergic beta2 receptor (ADRB2) small molecule agonists, cell-based qHTS assay (AID 1963593);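 also: CHO cells stably overexpressing human ADRB2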
In short: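 CHO cells stably over-expressing ADRB2 were plated overnight at 37C, then dosed with compounds plus a stimulation mix containing 100uM IBMX and 25uM Ro-20-1724 for 0.5hr at room temperature. cAMP was measured by HTRF competition, 1hr.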

[17] = target: D(2) dopamine receptor (Homo sapiens) (UniProt P14416); assay: Dopamine D2 receptor (DRD2) small molecule agonists, cell-based qHTS assay (AID 1963594); also: nearly all actives have a fitted effect of over 35% in size
D(2) dopamine receptor (Homo sapiens), sequence (P14416 whole entry, looked up): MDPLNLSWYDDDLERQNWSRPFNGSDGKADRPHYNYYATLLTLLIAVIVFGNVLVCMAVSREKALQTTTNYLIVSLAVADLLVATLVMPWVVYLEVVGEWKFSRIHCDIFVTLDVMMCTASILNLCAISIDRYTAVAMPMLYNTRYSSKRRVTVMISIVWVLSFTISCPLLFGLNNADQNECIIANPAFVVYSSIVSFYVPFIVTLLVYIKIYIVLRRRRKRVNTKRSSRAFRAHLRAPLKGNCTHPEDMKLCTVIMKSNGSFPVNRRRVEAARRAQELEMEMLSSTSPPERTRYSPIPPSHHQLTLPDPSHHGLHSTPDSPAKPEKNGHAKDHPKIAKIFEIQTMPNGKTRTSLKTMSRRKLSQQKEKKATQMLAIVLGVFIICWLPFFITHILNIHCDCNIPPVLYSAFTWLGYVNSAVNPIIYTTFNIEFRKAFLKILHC
In short: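 cAMP accumulation in DRD2-HEK293 cells measured by HTRF after 1 h detection; compounds added 10 min before NKH477 (200nM […]) forskolin-analogue stimulation, 30 min at room temperature, with Ro20-1724 present at 0.1 mM final.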

[18] = target: D(2) dopamine receptor (Homo sapiens) (UniProt P14416); assay: Dopamine D2 receptor (DRD2) small molecule antagonists, cell-based qHTS assay (AID 1963595; active = well fitted inhibition curve with a large enough effect in the signal ratio in the repeat runs, with a control signal flat; the % refers to the signal ratio)
In short: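 DRD2-HEK293; 0.1 mM Ro20-1724; cpd 10 min RT; NKH477 200 nM + quinpirole 12 nM, 30 min RT; HTRF cAMP (cAMP-d2/anti-cAMP cryptate), 665/620 nm ratio after 1 h.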

[19] = target: 5-hydroxytryptamine receptor 2A (Homo sapiens) (UniProt P28223); assay: 5-hydroxytryptamine receptor 2A (HTR2A) small molecule agonists, cell-based qHTS assay (AID 1963587); also: nearly all actives have a fitted effect of over 30% in size
In short: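 Kinetic calcium-flux fluorescence (2 min, 1 sec intervals) after compound addition in agonist mode. HTR2A-CHO cells were cultured 18 h, then dye-loaded 1 h at 37 C.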

[20] = target: Muscarinic acetylcholine receptor M1 (Homo sapiens) (UniProt P11229); assay: Cholinergic receptor muscarinic 1 (CHRM1) small molecule antagonists, cell-based qHTS assay (AID 1963588); also: nearly all actives have a fitted effect of over 40% in size; also: potency is read from the fitted curve at half-maximal effect
In short: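 CHRM1-CHO calcium-flux assay, antagonist mode. Cells were seeded 18 h, dye-loaded 1 h at 37 C and given compound for 5 min at RT, then acetylcholine was added at 50nM. FDSS fluorescence was read 3 min; 15 concentrations, three runs.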

Compound: C=CCOCC(CO)(COCC=C)COCC=C
- Potency [1]: inactive
- Potency [2]: inactive
- Potency [3]: inactive
- Potency [4]: inactive
- Potency [5]: inactive
- Potency [6]: inactive
- Potency [7]: inactive
- Potency [8]: inactive
- Potency [9]: inactive
- Potency [10]: inactive
- Potency [11]: inactive
- Potency [12]: inactive
- Potency [13]: inactive
- Potency [14]: inactive
- Potency [15]: inactive
- Potency [16]: inactive
- Potency [17]: inactive
- Potency [18]: inactive

Compound: O=C(O)CCC(=O)Nc1ccc(S(=O)(=O)Nc2nccs2)cc1
- Potency [1]: inactive
- Potency [2]: inactive
- Potency [3]: inactive
- Potency [4]: inactive
- Potency [5]: inactive
- Potency [6]: inactive
- Potency [7]: inactive
- Potency [8]: inactive
- Potency [9]: inactive
- Potency [10]: inactive
- Potency [19]: inactive
- Potency [20]: inactive
- Potency [12]: inactive
- Potency [14]: inactive
- Potency [15]: inactive
- Potency [17]: inactive
- Potency [18]: inactive

Compound: CC(C)N=C(N)/N=C(\N)Nc1ccc(Cl)cc1
- Potency [1]: inactive
- Potency [2]: inactive
- Potency [3]: inactive
- Potency [4]: inactive
- Potency [5]: inactive
- Potency [6]: inactive
- Potency [8]: inactive
- Potency [9]: inactive
- Potency [10]: inactive
- Potency [11]: inactive
- Potency [19]: inactive
- Potency [20]: 0.729 µM (active)
- Potency [12]: inactive
- Potency [13]: inactive
- Potency [14]: inactive
- Potency [15]: inactive
- Potency [17]: inactive

Compound: O=[N+]([O-])c1ccccc1Nc1ccccc1
- Potency [1]: inactive
- Potency [2]: inactive
- Potency [3]: inactive
- Potency [4]: inactive
- Potency [5]: inactive
- Potency [6]: inactive
- Potency [7]: inactive
- Potency [8]: inactive
- Potency [10]: inactive
- Potency [11]: inactive
- Potency [19]: inactive
- Potency [20]: inactive
- Potency [12]: inactive
- Potency [13]: inactive
- Potency [14]: inactive
- Potency [15]: inactive
- Potency [17]: inactive
- Potency [18]: inactive
